A number with no mark means an inactive call. Activity calls are given as the source filed them. Calls follow the shape of the full dose curve.
target: Gonadotropin-releasing hormone receptor (Homo sapiens) (UniProt P30968); test: Human gonadotropin-releasing hormone receptor (GnRHR) small molecule agonists, calcium flux assay in GnRHR-HEK293 cells (AID 1920063); details: calcium flux fluorescence, agonist mode; series mostly up to 57.6 µM; activity change: at the top concentration; also: nearly all actives have a fitted effect of over 35% in size
Text: National Center for Advancing Translational Sciences [NCATS]
Division of Preclinical Innovation [DPI]
U.S. Environmental Protection Agency [EPA]
National Institutes of Environmental Health Sciences [NIEHS]
National Toxicology Program [NTP]
U.S. Food and Drug Administration [FDA]
Gonadotropin-releasing hormone receptor (GnRHR) is a G-protein-coupled receptor (GPCR) and acts (through phospholipase C) to increase intracellular inositol trisphosphate and then release intracellular calcium stores. Cell-based GnRHR-Hek293 calcium influx assay is using HEK293 cells that have been genetically engineered to express the human GnRHR, which activity can be measured by calcium signaling. A compound/drug can activate (agonist) GnRHR that can be monitored by levels of intracellular calcium.
GnRHR-HEK293 cells developed by Codex Corp contain human GnRHR reporter gene, which was stably integrated into HEK 293 cells. The compound activation can be detected by fluorescence intensity via calcium flux assay. This cell line has been used to screen the Tox21 10K compound library to identify GnRHR agonists.
GnRHR-Hek293 cells were dispensed at 1500cells/4uL/well in 1536-well black wall/clear bottom plates using a multidrop dispenser. After the assay plates were incubated at a 37 C/5% CO2 incubator for 18 hours, 4 uL of Calcium Dye Solution was added to each well. The plates were incubated at 37 C for 1 hour. For agonist mode, 23 nL of compounds dissolved in DMSO, positive controls or DMSO only was transferred to the assay plate by a pin tool station. The fluorescence intensity in the plates was measured using FDSS 7000EX kinetic plate reader with a filter set of Ex/Em=480/540 for 3 min at 1 sec intervals. Each test compound was measured at 15 concentrations and in triplicates.
% is scaled to controls: 0 for no effect and ±100 for the full control effect.

Gonadotropin-releasing hormone receptor (Homo sapiens), sequence (P30968 whole entry, looked up): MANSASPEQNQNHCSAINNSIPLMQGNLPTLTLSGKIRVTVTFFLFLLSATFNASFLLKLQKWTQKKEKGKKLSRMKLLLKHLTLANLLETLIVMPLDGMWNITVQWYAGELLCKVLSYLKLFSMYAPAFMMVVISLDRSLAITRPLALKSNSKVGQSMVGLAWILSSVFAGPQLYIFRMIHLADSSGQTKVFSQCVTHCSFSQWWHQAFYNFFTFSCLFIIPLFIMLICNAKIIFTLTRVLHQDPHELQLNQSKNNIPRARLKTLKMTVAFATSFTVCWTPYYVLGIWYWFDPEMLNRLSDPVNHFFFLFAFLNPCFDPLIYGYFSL

Compound	activity change	Potency
CCCCCCCCNC	-0.328%	–
Sc1nc(S)nc(S)n1	-0.518% [at 26.4 µM, hits give high values]	–
Nc1ccc(O)c(N)c1	–	inactive
CCCCCCC(C)OC(=O)COc1nc(F)c(Cl)c(N)c1Cl (stereo not given)	-0.508%	–
CC(C)c1ccc2ncccc2c1	-1.1%	–
C[C@]12CC[C@H]3C(=CCc4cc(O)ccc43)[C@@H]1CCC2=O	-0.139%	–
O=C1CCCN1C1CCCCC1	-0.672%	–
O=C1c2ccccc2C(=O)c2cc(S(=O)(=O)O)ccc21	-0.16%	–
O=C(O)c1c2ccccc2cc2ccccc12	-0.373%	–
Cc1nc2ccc(CN(C)c3ccc(C(=O)N[C@@H](CCC(=O)O)C(=O)O)s3)cc2c(=O)[nH]1	-0.0796% [at 26.4 µM, hits give high values]	–
Nc1nc2ccc(OC(F)(F)F)cc2s1	0.226% [at 26.4 µM, hits give high values]	–
CCOC(=O)[C@@](C)(N)Cc1ccc(O)c(O)c1	-1.12% [at 26.4 µM, hits give high values]	–
O=C(O)Cn1cnnn1	0.679% [at 26.4 µM, hits give high values]	–
CC(C(=O)O)c1ccc2c(c1)[nH]c1ccc(Cl)cc12 (stereo not given)	-1.65% [at 26.4 µM, hits give high values]	–
C=CCOCC(O)CS(=O)(=O)O (stereo not given)	1.31%	–
CC(O)CC(C)O (stereo not given)	0.785%	–
CCOC(=O)COc1ccc2c(C)c(CCN(CC)CC)c(=O)oc2c1Cl	-1.23% [at 26.4 µM, hits give high values]	–
C=Cc1ccncc1	0.542%	–
CCOc1cccc(-n2cc(C(=O)N3CCN(c4cc(C(=O)O)c5ccccc5c4)CC3)nc2-c2ccc(C)cc2)c1	6.02%	–
CC(C)Cn1cnc2c1c(=O)n(C)c(=O)n2C	-1.82% [at 26.4 µM, hits give high values]	–

Compound	activity change	Potency
COc1cc(C)nc(-n2nc(C)cc2OC)n1	0.359% [at 26.4 µM, hits give high values]	–
CN(C)CCCCCCN(C)C	9.04%	–
COC(=O)CSc1cc(N=c2sc(=O)n3n2CCCC3)c(F)cc1Cl	1.42%	–
CC(CN)CC(C)(C)CCN (stereo not given)	2.71% [at 150 µM, hits give high values]	–
O=Cc1ccc(Cl)c([N+](=O)[O-])c1	-1.62%	–
CC1=NN(c2ccc(S(=O)(=O)O)cc2)C(=O)C1N=Nc1ccccc1 (stereo not given)	-0.659%	–
CCCCCOC(=O)c1ccc(O)cc1	12.3%	–
O=C1c2ccccc2C(=O)c2c1ccc(O)c2O	1.71% [at 26.4 µM, hits give high values]	–
CO[C@]1(NC(=O)CSC(F)F)C(=O)N2C(C(=O)O)=C(CSc3nnnn3CCO)CO[C@H]21	0.188% [at 26.4 µM, hits give high values]	–
O=C(O)c1ccccc1Nc1cc(Cl)ccc1C(=O)O	-1.18% [at 11.8 µM, hits give high values]	–
CCN1CCOCC1	1.21%	–
O=C(NOCC1CC1)c1ccc(F)c(F)c1Nc1ccc(I)cc1Cl	2.79% [at 26.4 µM, hits give high values]	–
CC(=O)Oc1cccc(C)c1	0.463% [at 26.4 µM, hits give high values]	–
CN1C(C)(C)CC(O)CC1(C)C	2.05%	–
CC1=C(C(=O)O)N2C(=O)[C@@H](NC(=O)[C@H](N)C3=CCC=CC3)[C@H]2SC1	0.573% [at 26.4 µM, hits give high values]	–
CC(C)(C)C(=O)c1ccccc1	-0.0085%	–
CC(C)n1c(/C=C/[C@@H](O)C[C@@H](O)CC(=O)O)c(-c2ccc(F)cc2)c2ccccc21	–	inactive
COCc1nnc(-c2ccc[n+]([O-])c2)n1-c1c(Cl)c(Cl)cc2[nH]c(=O)c(=O)[nH]c12	-0.427%	–
COc1cc(/C=C/c2ccccc2)oc(=O)c1	-0.2%	–
O=C(/C=C/c1ccc(O)c(O)c1)O[C@@H](C(=O)O)[C@@H](OC(=O)/C=C/c1ccc(O)c(O)c1)C(=O)O	-0.581%	–
